Test results taken from PubChem BioAssay (NCATS).
Results filed as inconclusive are left out. Active and inactive are the calls of the source. Unless noted, calls follow the shape of the dose curve; as a rule, active = well fitted curve in the direction sought with a large enough effect in the repeat runs; inconclusive = weak or mixed curves; inactive = no such curve, though single readings can be large; an effect the other way counts as inactive or inconclusive.

Legend:
[1] = Primary qHTS for small molecule stabilizers of the endoplasmic reticulum resident proteome: Secreted ER Calcium Modulated Protein (SERCaMP) assay (AID 1508630; active = well fitted curve in the direction sought with a large enough effect; an effect the other way counts as inactive or inconclusive); conditions: SH-SY5Y GLuc-SERCaMP (Gaussia luciferase released on ER calcium loss) secretion, thapsigargin, luminescence; series mostly up to 38.4 µM
Outline: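 The SH-SY5Y reporter protocol was run at 3 concentrations up to 38.3 uM (primary) or 11 concentrations (follow-up): 16 h compound, 100 nM thapsigargin for 4 h, then extracellular luciferase luminescence.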

[2] = A High-Content qHTS Against Drug Library for the Identification of Small Molecules that Inhibit DYT1 Early Onset Primary Dystonia-Associated Cell Pathology (AID 1645839; calls by dose curve; also: potency is read from the fitted curve at half-maximal effect); conditions: HEK293 Flp-In EGFP-delE TorsinA, punctate imaging, 48 h; series mostly up to 46.1 µM
Outline: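 Cells were seeded and left for 24 h, then dosed with compound alongside tetracycline induction of mutant EGFP-TorsinA. They were incubated for 48 h, fixed in 4% paraformaldehyde, permeabilized and imaged for mislocalization (%pathology) and cell count.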

[3] = target: Cytochrome P450 2D6 (Homo sapiens) (UniProt P10635); test: Cytochrome P450 family 2 subfamily D member 6 (CYP2D6) small molecule antagonists: luciferase biochemical (cell-free) qHTS assay (AID 1645840); conditions: P450-Glo CYP2D6 enzyme, luciferin luminescence, 1 h; series mostly up to 57.4 µM; also: nearly all actives have a fitted effect of over 55% in size; also: potency is read from the fitted curve at half-maximal effect
Chain of Cytochrome P450 2D6 (Homo sapiens) (P10635 whole entry, looked up): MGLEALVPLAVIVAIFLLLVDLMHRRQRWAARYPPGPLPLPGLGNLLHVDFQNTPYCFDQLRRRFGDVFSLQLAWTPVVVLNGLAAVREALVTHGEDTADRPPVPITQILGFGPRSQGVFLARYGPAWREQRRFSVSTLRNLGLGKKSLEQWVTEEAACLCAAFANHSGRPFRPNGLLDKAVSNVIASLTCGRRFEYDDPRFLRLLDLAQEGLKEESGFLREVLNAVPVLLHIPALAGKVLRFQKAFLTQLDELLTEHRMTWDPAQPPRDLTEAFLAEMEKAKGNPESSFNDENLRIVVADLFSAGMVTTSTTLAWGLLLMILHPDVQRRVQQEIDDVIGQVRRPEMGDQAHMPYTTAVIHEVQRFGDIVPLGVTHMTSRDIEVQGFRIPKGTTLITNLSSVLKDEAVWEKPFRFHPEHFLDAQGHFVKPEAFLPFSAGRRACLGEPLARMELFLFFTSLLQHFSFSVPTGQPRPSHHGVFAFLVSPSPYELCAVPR
Outline: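 P450-Glo CYP2D6 system: proluciferin substrate converted by enzyme to luciferin, read by luminescence proportional to activity. Enzyme-substrate mix with compound 10 min at room temperature, then NADPH regeneration 1 h before detection reagent.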

[4] = target: Cytochrome P450 2C9 (Homo sapiens) (UniProt P11712); test: Cytochrome P450 family 2 subfamily C member 9 (CYP2C9) small molecule antagonists: luciferase biochemical (cell-free) qHTS assay (AID 1645842); conditions: P450-Glo CYP2C9 enzyme assay, luciferin luminescence; series mostly up to 57.4 µM; also: nearly all actives have a fitted effect of over 55% in size; also: potency is read from the fitted curve at half-maximal effect
Chain of Cytochrome P450 2C9 (Homo sapiens) (P11712 whole entry, looked up): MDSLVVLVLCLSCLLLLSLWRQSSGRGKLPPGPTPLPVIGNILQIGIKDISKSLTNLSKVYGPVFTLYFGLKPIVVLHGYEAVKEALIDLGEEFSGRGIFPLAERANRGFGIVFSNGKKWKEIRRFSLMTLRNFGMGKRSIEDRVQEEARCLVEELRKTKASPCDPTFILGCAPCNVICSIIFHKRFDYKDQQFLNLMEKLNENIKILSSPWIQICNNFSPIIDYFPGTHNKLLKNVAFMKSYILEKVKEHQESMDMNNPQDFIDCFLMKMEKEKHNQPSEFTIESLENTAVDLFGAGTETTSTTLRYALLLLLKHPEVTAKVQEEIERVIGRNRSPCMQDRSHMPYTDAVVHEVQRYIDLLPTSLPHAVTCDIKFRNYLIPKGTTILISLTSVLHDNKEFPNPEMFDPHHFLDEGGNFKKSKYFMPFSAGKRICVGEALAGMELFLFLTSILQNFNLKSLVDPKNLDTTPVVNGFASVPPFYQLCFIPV
Outline: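 P450-Glo CYP2C9 system: proluciferin substrate with enzyme in mix containing 0.4% BSA, 10 min at room temperature, then NADPH regeneration solution added and incubated 1 h at 37C. Detection reagent stopped reaction; luminescence read after 20 min as RLU.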

[5] = target: Cytochrome P450 3A4 (Homo sapiens) (UniProt P08684); test: Cytochrome P450 family 3 subfamily A member 4 (CYP3A4) small molecule antagonists: luciferase qHTS assay (AID 1645841); conditions: P450-Glo CYP3A4 enzyme assay, luciferin luminescence; series mostly up to 57.4 µM; also: nearly all actives have a fitted effect of over 45% in size
Chain of Cytochrome P450 3A4 (Homo sapiens) (P08684 whole entry, looked up): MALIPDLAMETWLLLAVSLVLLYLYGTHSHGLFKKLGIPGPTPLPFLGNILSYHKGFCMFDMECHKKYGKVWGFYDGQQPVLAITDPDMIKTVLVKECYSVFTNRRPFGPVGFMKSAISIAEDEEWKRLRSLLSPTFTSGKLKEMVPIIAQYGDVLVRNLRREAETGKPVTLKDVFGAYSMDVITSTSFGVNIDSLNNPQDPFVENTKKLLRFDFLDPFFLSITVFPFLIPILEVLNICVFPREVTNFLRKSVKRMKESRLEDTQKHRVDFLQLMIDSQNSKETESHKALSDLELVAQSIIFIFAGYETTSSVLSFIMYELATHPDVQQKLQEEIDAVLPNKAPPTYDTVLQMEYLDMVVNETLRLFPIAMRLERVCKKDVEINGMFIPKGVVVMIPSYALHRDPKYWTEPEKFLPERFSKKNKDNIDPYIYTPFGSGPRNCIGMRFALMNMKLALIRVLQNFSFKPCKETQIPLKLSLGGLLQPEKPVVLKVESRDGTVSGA
Outline: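 P450-Glo CYP3A4 enzyme with proluciferin substrate preincubated 10 min with compound at room temperature, then NADPH regeneration 1 h. Luciferin detection reagent added for 20 min; luminescence recorded. Ketoconazole positive control.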

Measured: Potency

O=C1CC2(CCCC2)CC(=O)N1
not listed: [5]
inactive: all other assays above

CC(C)CCCC(C)NCCC(C)C (stereo not drawn)
active: [3] 0.55 µM
inactive: [1] | [2] | [4]

CC(=O)OCC(=O)Nc1cc(C#N)cc(NC(=O)COC(C)=O)c1Cl
inactive: all assays above

Oc1ccccc1-c1nnco1
not listed: [5]
inactive: all other assays above

CCCC(=O)O[C@]1(C(=O)COC(=O)CC)CC[C@H]2[C@@H]3CCC4=CC(=O)CC[C@]4(C)[C@H]3[C@@H](O)C[C@@]21C
inactive: all assays above

CO[C@@]1(NC(=O)CSC[C@@H](N)C(=O)O)C(=O)N2C(C(=O)O)=C(CSc3nnnn3C)CS[C@@H]21
inactive: all assays above

CN=C(N)NC(=O)Nc1c(C)cccc1C
not listed: [5]
inactive: all other assays above

CC(C(=O)O)c1ccc(/C=C2\CCCCC2=O)cc1 (stereo not drawn)
not listed: [5]
inactive: all other assays above

CC(C)OP(=O)(CP(=O)(OC(C)C)OC(C)C)OC(C)C
not listed: [5]
inactive: all other assays above

Cc1ccc2ccc(Cl)cc2n1
not listed: [5]
inactive: all other assays above

CCOC(=O)OCC/C(SC(=O)OCC)=C(\C)N(C=O)Cc1cnc(C)nc1N
active: [3] 2.16 µM
inactive: [1] | [2] | [4]

O=C(OCC1(COC(=O)c2cccnc2)CCCC(COC(=O)c2cccnc2)(COC(=O)c2cccnc2)C1O)c1cccnc1
inactive: [1] | [2] | [3]
active: [4] 2.45 µM

Cc1ncc([N+](=O)[O-])n1C
not listed: [5]
inactive: all other assays above

O=c1[nH]c(=O)n([C@H]2O[C@H](CO)[C@@H](O)[C@@H]2O)cc1/C=C\Br
not listed: [5]
inactive: all other assays above

CCN(CC)CCN
not listed: [5]
inactive: all other assays above

N#Cc1cc(NC(=O)C(=O)O)c(Cl)c(NC(=O)C(=O)O)c1
not listed: [5]
inactive: all other assays above

O=C(CCCCCCCCC#CI)Oc1ccccc1
active: [3] 5.42 µM | [4] 16.2 µM
inactive: [1] | [2]

Cc1cccc(N(C)C(=S)Oc2ccc3c(c2)C2CCC3C2)c1 (stereo not drawn)
active: [4] 7.76 µM
inactive: [1] | [2] | [3]

CN1C(=O)CC(C)(c2ccccc2)C1=O (stereo not drawn)
not listed: [5]
inactive: all other assays above

NC(=O)C1(N2CCCCC2)CCN(CCCN2c3ccccc3CCc3ccc(Cl)cc32)CC1
active: [2] 3.98 µM | [3] 2.45 µM | [4] 4.9 µM
inactive: [1]

CCCCC(O)/C=C(C)/C=C/C=C/C(=O)N1CCCC1=O (stereo not drawn)
not listed: [5]
inactive: all other assays above

COCCc1ccc(OCC2CO2)cc1 (stereo not drawn)
not listed: [5]
inactive: all other assays above

O=C(CCCl)NCCc1ccccc1
not listed: [5]
inactive: all other assays above

Cc1cccc(C)c1NC(=O)c1ccc(N)cc1
not listed: [5]
inactive: all other assays above

Nc1ncnc2c1ncn2Cc1c(F)cccc1Cl
not listed: [5]
inactive: all other assays above

O=c1[nH]c2ccccc2c(=O)n1CCCl
not listed: [5]
inactive: all other assays above

CCC(C(=O)NC(=O)NC(C)=O)c1ccccc1 (stereo not drawn)
not listed: [5]
inactive: all other assays above

CC(C)(C)NCC(O)COc1ccccc1OCC1CCCO1 (stereo not drawn)
active: [3] 6.17 µM
inactive: [1] | [2] | [4]

OCCCc1ccccc1
not listed: [5]
inactive: all other assays above

CCOC(=O)O[C@]1(C(=O)OCCl)CC[C@H]2[C@@H]3CCC4=CC(=O)C=C[C@]4(C)[C@H]3[C@@H](O)C[C@@]21C
not listed: [5]
inactive: all other assays above

CCS(=O)(=O)c1ccc(OC)c(C(=O)OC)c1
not listed: [5]
inactive: all other assays above

CC(C)NC(=O)c1ccc(C=O)cc1
not listed: [5]
inactive: all other assays above

COc1cc(NS(=O)(=O)c2ccc(N)cc2)nc(C)n1
not listed: [5]
inactive: all other assays above

O=C1CC2(CCCC2)CC(=O)N1CCNCC1COc2ccccc2O1 (stereo not drawn)
active: [3] 0.49 µM
inactive: [1] | [2] | [4]

COCCc1ccccn1
not listed: [5]
inactive: all other assays above

Cc1ccc(C(C)OC(=O)C2(C)CCC(C(=O)O)C2(C)C)cc1 (stereo not drawn)
not listed: [5]
inactive: all other assays above

O=C(c1ccco1)N1CCNCC1
not listed: [5]
inactive: all other assays above

O=C(OCC(O)CO)c1ccccc1Nc1ccnc2c(C(F)(F)F)cccc12 (stereo not drawn)
active: [3] 11 µM | [4] 6.17 µM
inactive: [1] | [2]

Cc1c(F)cc2c(=O)c(C(=O)O)cn3c2c1CCC3C (stereo not drawn)
not listed: [5]
inactive: all other assays above

CC(=O)O[C@H]1CC[C@@]2(C)C(=CC[C@@H]3[C@@H]2CC[C@]2(C)C(C(C)=O)=CC[C@@H]32)C1
not listed: [5]
inactive: all other assays above

CC(=O)Oc1ccc(C2(c3ccc(OC(C)=O)cc3)Oc3ccccc3NC2=O)cc1
inactive: [1] | [3]
active: [2] 12.6 µM | [4] 1.74 µM

CN1N=C(C(N)=O)CCC1=O
not listed: [5]
inactive: all other assays above

CCCc1c2oc(C(=O)O)cc(=O)c2cc2c(=O)cc(C(=O)O)n(CC)c12
not listed: [5]
inactive: all other assays above

CCN(CC)C(=O)C1CN2CCc3cc(OC)c(OC)cc3C2CC1OC(C)=O (stereo not drawn)
not listed: [5]
inactive: all other assays above

C=C(C)C(=O)OCC(O)CO (stereo not drawn)
not listed: [5]
inactive: all other assays above

CCN(CC)CC(=O)OCC(=O)[C@@]1(O)CC[C@H]2[C@@H]3CCC4=CC(=O)CC[C@]4(C)[C@H]3[C@@H](O)C[C@@]21C
not listed: [5]
inactive: all other assays above

CNC[C@H](O)[C@@H](O)[C@H](O)[C@H](O)CO
not listed: [5]
inactive: all other assays above

CC(C)(C)CC(=O)OCC(=O)[C@@]1(O)CC[C@H]2[C@@H]3CCC4=CC(=O)C=C[C@]4(C)[C@H]3[C@@H](O)C[C@@]21C
inactive: [1] | [2]
active: [4] 11 µM

CC(CCc1ccc2c(c1)OCO2)NN (stereo not drawn)
inactive: [1] | [2]
active: [4] 15.5 µM

O=C(O)/C=C(\CC(=O)O)C(=O)O
inactive: [1] | [2] | [4]

Nc1ccc(C(=O)N2CC3CC(CN(Cc4ccccc4)C3)C2)cc1
inactive: [1] | [2] | [4]

OCc1cccnc1
not listed: [3]
inactive: all other assays above

Nc1c2ccccc2nc2ccccc12
active: [3] 17.4 µM
inactive: [1] | [2] | [4]

CC(NC(CCc1ccccc1)C(=O)O)C(=O)N1C(=O)N(C)CC1C(=O)O (stereo not drawn)
not listed: [5]
inactive: all other assays above

CC(C)C(=O)OCc1cccc(OC(=O)[C@@H]2N3C(=O)[C@@H](NC(=O)Cc4ccccc4)[C@H]3SC2(C)C)c1
inactive: [1] | [2] | [3]
active: [4] 24.5 µM

CCCc1ncc(C(=O)O)s1
not listed: [5]
inactive: all other assays above
